NPC1 prom act: activates the NPC1 promoter. 320,000 tested, 2.4% active. Huh7 NPC1 promoter luciferase reporter, 24 h. Potency, µM (series often up to 9.22 µM), usual class: activators; further: nearly all actives have a fitted effect of over 60% in size
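Quantitative HTS used a cell-based reporter: Huh7 cells stably bearing the NPC1 promoter upstream of luciferase were treated with compounds for 24 h, and promoter activation was read as luminescence.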
ELG1 genotox: induces genotoxicity in HEK293T cells with luciferase-tagged ELG1 | HEK293T ELG1-luciferase reporter, luminescence, 16 h | Potency, µM (top dose mostly 46 µM), hits mostly activators | 330,000 tested, 1.3% active; further: nearly all actives have a fitted effect of over 60% in size
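Step 1: seed 2,000 HEK293T ELG1-luciferase cells per well. Step 2: add compound or DMSO, incubate 16 hr at 37 °C. Step 3: ONE-Glo, 30 min at room temperature, read luminescence.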
FLuc modulator: counter-screen for miR-21 project: firefly luciferase inhibitors or activators | P08659 | purified FLuc, Km substrates, luminescence inhibition | Potency, µM (series often up to 57.5 µM), hits mostly inhibitors | 360,000 tested, 6.9% active | AID 588342; further: nearly all actives have a fitted effect of over 55% in size
Target sequence (P08659 whole entry, looked up): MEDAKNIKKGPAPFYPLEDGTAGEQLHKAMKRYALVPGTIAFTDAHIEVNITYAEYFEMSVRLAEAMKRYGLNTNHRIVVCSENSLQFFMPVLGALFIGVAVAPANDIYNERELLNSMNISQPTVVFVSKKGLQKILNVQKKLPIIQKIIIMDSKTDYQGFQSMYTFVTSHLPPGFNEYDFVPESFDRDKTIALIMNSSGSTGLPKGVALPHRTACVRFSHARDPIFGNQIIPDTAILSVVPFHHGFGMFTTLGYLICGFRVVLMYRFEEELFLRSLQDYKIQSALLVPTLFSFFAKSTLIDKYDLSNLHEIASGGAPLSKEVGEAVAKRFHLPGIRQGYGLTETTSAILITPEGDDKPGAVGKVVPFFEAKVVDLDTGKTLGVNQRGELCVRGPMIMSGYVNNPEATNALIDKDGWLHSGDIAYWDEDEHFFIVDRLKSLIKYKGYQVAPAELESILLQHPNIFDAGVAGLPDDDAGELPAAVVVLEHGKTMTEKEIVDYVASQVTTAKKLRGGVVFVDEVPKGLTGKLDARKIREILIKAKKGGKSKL
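Biochemical qHTS of compounds, final roughly 60 µM downward over six points, against 10 nM purified firefly luciferase using Km concentrations of substrates (10 uM D-luciferin, 10 uM ATP) in Tris acetate pH 7.5 buffer; luminescence output.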
SMN2 splice up: SMN2 splice variant enhancement. HEK293 SMN2-luciferase splicing reporter, luminescence, 30-36 h. Potency, µM (titrated, usually from 46.1 µM), usual class: activators. 210,000 tested, 2.8% active. AID 1458; further: nearly all actives have a fitted effect of over 55% in size
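HEK293 cells carry an SMN2 […]–luciferase reporter in which exon 7 inclusion puts luciferase in frame. Cells were plated 10-12 h before compound addition, then incubated 30-36 h at 37C. ONE-Glo luminescence was read; sodium butyrate at 4.5 mM final served as control.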
ELG1 repair inh: blocks ELG1-dependent DNA repair in HEK293T cells | HEK293T ELG1-luciferase reporter, luminescence, 16 h; DNA damage induced by 5-fluorouridine | Potency, µM (titrated, usually from 46.1 µM), most hits filed as inhibitors | 330,000 tested, 2.3% active | AID 504467; further: nearly all actives have a fitted effect of over 55% in size
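5-Fluorouridine DNA damage + compound/DMSO, 2,000 cells/well, 16 h, 37 °C/5% CO2. ONE-Glo, 30 min RT, luminescence. Readout = decrease in reporter signal.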
Rab9 promoter act: activates the Rab9 promoter. 320,000 tested, 2.8% active. AID 485297. Huh7 Rab9 promoter-luciferase reporter, luminescence, 24 h. Potency, µM (top dose mostly 9.22 µM), usual class: activators; further: nearly all actives have a fitted effect of over 60% in size
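Huh7 cells stably carrying a Rab9 promoter-luciferase reporter, 1500 cells per well in OP-MEM I with 10% FBS, treated with compound 24 hours at 37C. Luciferase activity read by luminescence after 10 minutes with Amplite reagent.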
Hits are given with their value; 0 = inactive; ? = inconclusive; - = no result shown; [ ] = remark or other dose. Sampled rows, rich in hits. Any-hit rate of the full collection: about 9.4%. The call rests on the fitted dose curve; in most records, active means well fitted curve in the direction sought with a large enough effect; inconclusive means small, poorly fitted or top-dose-only effect, or another doubt; inactive means no such curve, though single readings can be large; an effect the other way counts as inactive or inconclusive.

SMILES | NPC1 prom act | ELG1 genotox | FLuc modulator | SMN2 splice up | ELG1 repair inh | Rab9 promoter act
Cc1ccc(-c2nnc(SCC(=O)N3CCCc4ccccc43)o2)cc1 | - | - | ? | 0 | - | -
COc1ccc(CNC(=O)c2cc(-c3cccs3)nc3ccccc23)c(OC)c1 | - | - | 0 | 0 | - | -
O=C(Nc1ncn[nH]1)c1cccc(F)c1 | 0 | 0 | 0 | - | 0 | 0
CNC(=O)c1cc2cc(OC)ccc2oc1=O | 0 | 0 | 0 | 0 | 0 | 0
CC(=O)Oc1cccc(-c2nc3ccccc3c(=O)o2)c1 | 0 | 0 | 19µM | - | 0 | 0
C/C=C\C=C/C(=O)Nc1cccc(C2=NOC3(C2)C[C@@H](C(N)=O)N(C(=O)/C=C/C=C\C)C3)c1 (stereo partly specified) | 0 | 0 | 19µM | - | ? | 0
COc1ccc(-c2nc3sc(CCNC(=O)c4ccc(C(C)(C)C)cc4)c(C)n3n2)cc1 | - | - | 4.8µM | - | - | -
Cc1ccc(-c2nc(N/N=C/c3cccc([N+](=O)[O-])c3)c3ccccc3n2)cc1 | ? | 0 | 0.54µM | 0 | ? | 0
Clc1ccc(CSC2=NCCN2)cc1Cl | - | - | - | 0[9.22 µM] | - | -
Cc1ccc(-c2cc3nc(-c4ccccc4)cc(N)n3n2)cc1 | ? | ? | ? | 7.08µM | ? | 1.78µM
Cc1ccc(-n2nc(C)c3c(C(=O)NCCc4ccc(S(N)(=O)=O)cc4)cc(C)nc32)cc1 | - | - | 0 | - | - | -
CCN(CC)CCN(Cc1cc2cc(C)c(C)cc2[nH]c1=O)C(=S)NCc1ccco1 | 0 | 0 | 23.9µM | - | 0 | 0
CCCN(CC(=O)Nc1ccccc1C)C(=O)COc1c(C)cccc1C | 0 | 0 | 0 | - | 0 | 0
CCOc1ccc(NC(=O)Cn2c(=O)n(Cc3ccccc3)c(=O)c3sc4ccccc4c32)cc1 | - | - | 0 | 0 | - | -
O=C(O)Cc1sc(Nc2cccc3ccccc23)nc1-c1ccccc1 | 0 | 0 | 24µM | - | 0 | 0
Oc1[nH]c2ccccc2c1N=Nc1nc2ccccc2s1 | 3.5µM | 0.46µM | 1.3µM | 2.5µM | ? | 1.1µM
Cc1ccc(NC(=O)CSc2nc3ccccc3n2CC(=O)N2CCC(C)CC2)cc1C | - | - | 0 | - | - | -
CC(C)C(=O)N1CCN(c2ccc(NC(=O)c3ccc4c(c3)OCCO4)cc2Cl)CC1 | 0 | 0 | 4.26µM | 0 | 5.8µM | 0
N#CCSc1nc2[nH]ncc2c(=O)n1-c1ccccc1Br | ? | ? | 0.13µM | - | ? | 0.32µM
Nc1n[nH]c(N)c1N=Nc1ccc(Cl)cc1Cl | 0 | ? | 13µM | - | ? | 0
Cc1ccccc1CSc1cn(CC(=O)N2CCCCCC2)c2ccccc12 | - | - | 0 | - | - | -
Cc1ccco1 | - | - | - | 0 | - | -
C/C=C\C=C\C(=O)N1CC2(CC(c3cccc(NC(=O)CC(c4ccccc4)c4ccccc4)c3)=NO2)C[C@H]1C(N)=O (stereo partly specified) | 0 | 0 | 0 | - | 0 | 0
O=C(Nc1cc(S(=O)(=O)N2CCOCC2)ccc1N1CCOCC1)c1ccccc1[N+](=O)[O-] | - | 0 | - | - | 0 | -
Cc1ccc(-c2nc(NC(=O)CSc3nc(C)nc4sc5c(c34)CCCC5)ns2)cc1 | - | - | 0 | 0 | - | -
SMILES | NPC1 prom act | ELG1 genotox | FLuc modulator | SMN2 splice up | ELG1 repair inh | Rab9 promoter act
O=C(/C=C/c1ccc(Cl)cc1)NCc1cccs1 | 0 | 0 | 15µM | 0 | ? | 0
Cc1ccc(NC(=O)c2cc(Cl)nc3ccccc23)cc1 | 0 | 0 | 0 | 0 | 0 | 0
O=c1c(Br)c(N2CCCC2)cnn1-c1ccccc1 | 4µM | ? | 21µM | 11µM | ? | 2µM
CCc1[nH]nc(C(=O)N/N=C/c2ccncc2)c1C | 2.82µM | 23.1µM | 10.7µM | - | ? | 3.16µM
O=C(COc1ccccc1F)OCC(=O)N1CCc2ccccc21 | 0 | 0 | ? | - | 0 | ?
Cc1cc(C)c2nc(-c3ccncc3)cc(C(=O)N3CCN(Cc4ccccc4Cl)CC3)c2c1 | 0 | 0 | 15µM | - | ? | 0
CCOc1cc(C2c3c(oc4ccccc4c3=O)C(=O)N2Cc2ccc3c(c2)OCO3)ccc1O (stereo unspecified) | - | - | 0 | 0 | - | -
N#CCc1nc(-c2cc3ccccc3oc2=O)cs1 | 0 | 0 | 0 | 0 | 0 | 0
COc1ccc(C(=O)c2coc3ccc(O)cc23)cc1 | ? | ? | 1.51µM | ? | ? | 0
Cc1ccc(NC(=O)c2nc[nH]c2C(=O)NCCCCCNC(=O)OC(C)(C)C)cc1 | 0 | 0 | 0 | - | 23µM | 0

Bioassay records as filed in PubChem.
